Measurements published in PubChem BioAssay (NCI).
The panel holds about 79,000 compounds, 15% with a hit somewhere; the sample as a whole holds those more often. Values without a mark were called inactive. The source made the active and inactive calls. Cut-off read from the data, not from the text of the source: active = growth inhibition above about 70%; inactive = the rest.

Tests used:
[1] = NCI Yeast Anticancer Drug Screen. Data for the rad50 strain (AID 155);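 note: 0% = growth of vehicle-only cultures of the same strain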; settings: S. cerevisiae rad50 strain growth inhibition, active compounds read high
How it was run: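 Cells are treated with compound, grown, and their growth is then scored against vehicle-only cultures of the same repair-deficient yeast strain.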

[2] = NCI Yeast Anticancer Drug Screen. Data for the mec2-1 strain (AID 157); settings: S. cerevisiae mec2-1 strain, active compounds read high
How it was run: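 mec2-1 yeast strain, carrying an alteration in DNA damage repair or cell cycle control, was exposed to compounds; growth inhibition was measured relative to vehicle-treated controls.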

[3] = NCI Yeast Anticancer Drug Screen. Data for the sgs1 mgt1 strain (AID 161);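 note: 0% = growth of cultures given vehicle only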; settings: S. cerevisiae sgs1 mgt1 strain, active compounds read high
How it was run: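 Compounds are added to genetically altered yeast, and growth is compared with cultures given vehicle alone to give percent inhibition.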

[4] = NCI Yeast Anticancer Drug Screen. Data for the cln2 rad14 strain (AID 165);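 note: 0% = growth equal to vehicle treated cultures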; settings: S. cerevisiae cln2 rad14 strain, active compounds read high
How it was run: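 Yeast carrying cln2 and rad14 alterations (cell cycle control and DNA damage repair) were exposed to compounds. Growth inhibition was measured against vehicle-treated controls.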

[5] = NCI Yeast Anticancer Drug Screen. Data for the bub3 strain (AID 167); settings: S. cerevisiae bub3 mutant strain, active compounds read high
How it was run: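 Part of a panel of yeast mutants defective in DNA damage repair or cell cycle regulation. Each strain is grown with compound, and inhibition is calculated relative to solvent-treated cultures.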

[6] = NCI Yeast Anticancer Drug Screen. Data for the mlh1 rad18 strain (AID 175); settings: S. cerevisiae mlh1 rad18 strain growth inhibition, active compounds read high
How it was run: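 Growth inhibition of the yeast strain was measured after compound exposure and expressed relative to vehicle-treated controls. The strain carries defined defects in DNA damage repair.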

[7] = at 5.0 µM (retest, dose inferred, filed as 0.5)
[8] = at 50.0 µM (retest, dose inferred, filed as 5.0)

Row | SMILES | growth inhibition [1, 7] | growth inhibition [1, 8] | growth inhibition ([1]; at 50.0 µM) | growth inhibition [2, 7] | growth inhibition [2, 8] | growth inhibition ([2]; at 50.0 µM) | growth inhibition [3, 7] | growth inhibition [3, 8] | growth inhibition ([3]; at 50.0 µM) | growth inhibition [4, 7] | growth inhibition [4, 8] | growth inhibition ([4]; at 50.0 µM) | growth inhibition [5, 7] | growth inhibition [5, 8] | growth inhibition ([5]; at 50.0 µM) | growth inhibition [6, 7] | growth inhibition [6, 8] | growth inhibition ([6]; at 50.0 µM)
1 | COc1ccc(NNC(=O)c2ccccc2)cc1 | 29% | 97% (active) | 96.3% (active) | 9% | 95% (active) | 97.5% (active) | 13% | 98% (active) | 96.3% (active) | 3% | 97% (active) | 96.8% (active) | -9% | 98% (active) | 98.2% (active) | 13% | 98% (active) | 97.7% (active)
2 | FC(F)(F)c1nc(Cl)nc2nc[nH]c12 | 3% | -9% | 26.4% | -7% | -2% | 6.1% | -3% | -10% | -31.4% | -3% | 0% | 17.4% | -1% | 4% | -21.7% | 0% | -8% | -4.75%
3 | CC1(C)CC(O)C(O)C1 (stereo not given) | -2% | -2% | -4% | 2% | 0% | 7.25% | 0% | -1% | 12.6% | -2% | -13% | 67.5% | 2% | 11% | -1.7% | -1% | -4% | -5.6%
4 | NC1C(=O)C2CCCCC2C(=O)C1C(=O)c1ccccc1 (stereo not given) | -2% | 28% | -0.5% | 4% | 17% | 16.4% | -1% | -6% | 23.4% | 1% | 10% | -55.4% | 5% | 49% | 73.9% (active) | 3% | 24% | 48.1%
5 | CC(=O)Nc1ccc(C(=O)NN2C(=O)C(Cl)C2c2cc(Br)cc(Br)c2O)cc1 (stereo not given) | 20% | -5% | -18% | -6% | 5% | -25.1% | -1% | -7% | -23.4% | 0% | 12% | 2% | -17% | -11% | 0.85% | 7% | 26% | -35%
6 | CC(C)(C)c1c2c(c(C(C)(C)C)c3c1OCN(Cc1ccccc1)C3)OCN(Cc1ccccc1)C2 | 4% | 12% | 54.1% | 0% | -13% | 9.25% | -2% | -19% | 71.7% (active) | -15% | -38% | 17.6% | -5% | 18% | 11.7% | -10% | 1% | 41.5%
7 | CCOC(=O)c1c(Cl)nc2ccccc2c1N=[N+]=[N-] | -10% | 77% (active) | 79.3% (active) | 14% | 95% (active) | 82.5% (active) | -13% | 93% (active) | 88.7% (active) | 20% | 86% (active) | 58% | -21% | 81% (active) | 86.8% (active) | 2% | 95% (active) | 89.5% (active)
8 | N#Cc1c(Cl)nsc1-c1ccc([N+](=O)[O-])cc1 | -6% | 35% | 91.2% (active) | 7% | 65% | 93% (active) | 1% | 33% | 91.1% (active) | 27% | 59% | 88.8% (active) | -6% | 80% (active) | 92.3% (active) | 7% | 87% (active) | 84.6% (active)
9 | Cc1ccc(NC(=O)Cc2nc3ccccc3s2)c(C)c1 | 7% | 99% (active) | 98.7% (active) | 9% | 98% (active) | 99.3% (active) | 20% | 99% (active) | 99.5% (active) | 6% | 91% (active) | 95.7% (active) | 29% | 99% (active) | 99% (active) | 14% | 99% (active) | 99% (active)
10 | COC(=O)c1cc(-c2c[nH]cc2C(=O)OCc2ccccc2)cn1S(=O)(=O)c1ccc(C)cc1 | 17% | 6% | 92.5% (active) | 18% | 11% | 93.1% (active) | 7% | -6% | 94.4% (active) | 2% | 2% | 88.9% (active) | -39% | 2% | 87.3% (active) | 24% | 22% | 91.2% (active)
11 | Cc1ccc(OS(=O)(=O)c2ccc(Br)cc2)cc1 | 2% | 5% | -6% | -16% | 10% | 0.05% | 8% | 19% | -3.65% | 9% | 6% | -1% | 16% | 41% | -7% | 3% | 31% | 12.7%
12 | Cc1ccccc1Oc1ccccc1N | 12% | 38% | 79.2% (active) | -26% | 15% | 65.9% | -1% | 1% | 69.8% | 9% | 34% | 78.4% (active) | -16% | 10% | 58.6% | -15% | 39% | 81.8% (active)
13 | CCCCCCCCCCCCOC(=O)C[n+]1cccc(C(N)=O)c1 | -1% | 99% (active) | 99.8% (active) | -4% | 99% (active) | 99.7% (active) | -3% | 81% (active) | 99.8% (active) | -8% | 96% (active) | 98.2% (active) | -6% | 99% (active) | 99.6% (active) | -4% | 99% (active) | 99.7% (active)
14 | CCC(CC)C(c1ccc(O)cc1)c1ccc(O)cc1 | 92% (active) | 99% (active) | 99.5% (active) | 83% (active) | 100% (active) | 99.5% (active) | 88% (active) | 77% (active) | 99.6% (active) | 97% (active) | 100% (active) | 99.2% (active) | 75% (active) | 98% (active) | 99.7% (active) | 95% (active) | 100% (active) | 99.5% (active)
15 | CCc1cccc(C)c1N1C(=O)C(=O)C(c2nc3ccccc3o2)/C(=N\NS(=O)(=O)c2ccc(C)cc2)C1=O (stereo not given) | 7% | 0% | -6.6% | 15% | 34% | 14.2% | 6% | 2% | 4.4% | 8% | -2% | 36% | 8% | 14% | 6.6% | 5% | 15% | 0.25%
16 | Cc1cc(C)[nH]c(=S)n1.[Pt] | -1% | -9% | 8.7% | 0% | -3% | 35.2% | -2% | -5% | 12.2% | 2% | 7% | 81.3% (active) | 2% | -2% | 21.9% | -2% | -7% | 0.5%
17 | CCC(=O)NC1=C(Cl)C(=O)c2ccccc2C1=O | 99% (active) | 99% (active) | 99.2% (active) | 100% (active) | 99% (active) | 98.2% (active) | 100% (active) | 100% (active) | 98.2% (active) | 99% (active) | 100% (active) | 86.2% (active) | 99% (active) | 99% (active) | 98.9% (active) | 99% (active) | 99% (active) | 98.5% (active)
18 | O=C(O)CCSc1ncnc2nc[nH]c12 | 3% | 0% | -22.9% | 1% | -18% | -12.8% | 0% | -24% | -30.5% | -25% | -97% | 27.4% | -10% | -7% | -18.8% | -7% | -1% | -13.9%
19 | C/C(=N/NC(=S)Nc1cccc(C)c1)c1ccccn1 | 62% | 99% (active) | 80.2% (active) | 91% (active) | 99% (active) | 85.9% (active) | 75% (active) | 99% (active) | 88.3% (active) | 94% (active) | 99% (active) | 88.9% (active) | 96% (active) | 99% (active) | 90.3% (active) | 68% | 99% (active) | 91% (active)
20 | CCCCCCCCCCCCCCCCCC[N+]1(CC)CCCCC1 | 99% (active) | 99% (active) | 90.3% (active) | 99% (active) | 99% (active) | 91.2% (active) | 99% (active) | 99% (active) | 91.5% (active) | 99% (active) | 99% (active) | 90.2% (active) | 99% (active) | 99% (active) | 90.4% (active) | 99% (active) | 99% (active) | 89.2% (active)
